Screening data as filed in PubChem BioAssay.
Vaccinia mCherry – qHTS for Stage-Specific Inhibitors of Vaccinia Orthopoxvirus: mCherry Reporter Primary qHTS. Potency, µM (highest dose often 36.5 µM), actives largely listed as inhibitors. Vaccinia virus mCherry reporter infection, fluorescence. AID 720579, 2013. 310,000 compounds, 0.63% hits; calls by dose curve; tested in A549 cells; further: nearly all actives have a fitted effect of over 35% in size
HCMV antiviral – qHTS Assay for inhibitors of the human cytomegalovirus (HCMV); AID 1259415, 2018; activity change, negative = inhibition, % at 57.5 µM; 410,000 compounds, 4.5% hits; HFF cells, HCMV-luciferase reporter, 72 h; stronger effect = lower value; in the data active means activity change below about -60%; inconclusive means no clear call, values can overlap the other calls; inactive means above about -39%
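Steps: HFFs plated, 16 h 37C; compounds added; HCMV-luciferase added to MOI 1 PFU/cell; 72 h 37C; OneGlo reagent, 5 min room temperature; luminescence read, normalized to controls.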
MARV entry inh – qHTS for inhibitors of binding or entry into cells for Marburg Virus. Potency, µM (titrated, usually from 37.8 µM), actives largely listed as inhibitors. AID 540276, 2011. 300,000 compounds, 1.8% hits. Marburg virus pseudotyped entry inhibition, cell reporter; calls by dose curve; tested in HEK293 cells
LASV entry inh – qHTS for Inhibitors of binding or entry into cells for Lassa Virus; Lassa virus pseudotype entry inhibition, cell reporter; Potency, µM (series often up to 37.9 µM), actives largely listed as inhibitors; 300,000 compounds, 1.2% hits; AID 540256, 2011; calls by dose curve; tested in HEK293 cells; further: nearly all actives have a fitted effect of over 50% in size
FMDV antiviral – High Throughput Screening for Foot and Mouth Disease Virus Antivirals | 410,000 compounds, 1.2% hits | Potency, µM (top dose mostly 57.9 µM), hits mostly inhibitors | FMDV antiviral cell-based qHTS; calls by dose curve; tested in HEK293T cells; further: read-out not given here; nearly all actives have a fitted effect of over 45% in size
Vaccinia Venus – qHTS for Stage-Specific Inhibitors of Vaccinia Orthopoxvirus: Venus Reporter Primary qHTS; 330,000 compounds, 0.46% hits; Vaccinia virus Venus reporter expression, fluorescence; Potency, µM (doses to about 36.5 µM), most hits filed as inhibitors; calls by dose curve; tested in A549 cells; further: nearly all actives have a fitted effect of over 30% in size
Each line names hits and unclear results; the compound was inactive in the other large screens. Compounds with a hit are over-represented: about 6.5% of the library has one in this group of screens.

COc1ccc(CCN(C)CC(O)COc2c(C)ccc(C)c2C)cc1OC (centres undefined)	none (no result: Vaccinia mCherry, MARV entry inh, LASV entry inh, Vaccinia Venus)
O=C(c1nnsc1S(=O)c1ccc(Cl)cc1)N1CCOCC1 (centres undefined)	Vaccinia mCherry inconclusive, HCMV antiviral -98, MARV entry inh inconclusive, LASV entry inh inconclusive, FMDV antiviral 35µM, Vaccinia Venus inconclusive
COC(=O)c1ccc(NC(=O)CC2C(=O)N(c3cccc(OC)c3)C(=O)N2C(C)C)cc1 (centres undefined)	LASV entry inh inconclusive (no result: MARV entry inh)
CC(=O)C(C(C)=O)c1c(Cl)c(O)c(O)c2c(C(=O)c3ccccc3)coc12	HCMV antiviral -107, MARV entry inh inconclusive, LASV entry inh 7.1µM, FMDV antiviral inconclusive, Vaccinia Venus inconclusive
CCc1ccc(C(=O)Nc2nc3ccccc3[nH]2)cc1	HCMV antiviral -100.7, MARV entry inh inconclusive, LASV entry inh inconclusive, FMDV antiviral 5.62µM, Vaccinia Venus inconclusive
Cc1cc(NC(=O)COC(=O)c2ccccc2S(=O)(=O)N(C)c2ccccc2)no1	HCMV antiviral -101, MARV entry inh inconclusive, LASV entry inh 2.5µM, FMDV antiviral inconclusive
COc1ccc(/C=C/C(=O)CCC(=O)O)cc1	none
CC1=C(C(=O)Nc2ccccc2C)C(c2ccc[nH]2)n2ncnc2N1 (centres undefined)	none (no result: MARV entry inh)
COc1ccc(CCNc2nc3c(c(=O)n(C)c(=O)n3C)n2Cc2ccc(F)cc2)cc1OC	Vaccinia mCherry inconclusive, HCMV antiviral -90, MARV entry inh 6.3µM, LASV entry inh inconclusive, FMDV antiviral 16µM
COc1ccc(C2=Nn3c(nnc3-c3ccncc3)SC2)cc1	MARV entry inh inconclusive (no result: Vaccinia mCherry, Vaccinia Venus)
COc1ccc(NC(=O)CCc2nnc3n(CC(C)C)c(=O)c4ccccc4n23)cc1	HCMV antiviral inconclusive (no result: LASV entry inh)
Cc1ccc(CN(Cc2ccco2)C(=O)c2ccccc2Br)o1	none
CC(C)CCNC(=S)Nc1ccc([N+](=O)[O-])cc1	Vaccinia mCherry inconclusive, HCMV antiviral -98, MARV entry inh inconclusive, LASV entry inh inconclusive, Vaccinia Venus inconclusive
COc1cccc(-c2cc3c(Nc4cccc(NC(C)=O)c4)nccc3n2C)c1	none (no result: Vaccinia mCherry, MARV entry inh, LASV entry inh, FMDV antiviral, Vaccinia Venus)
COc1cc(/C=C/C(=O)c2c(O)ccc3c(C)cc(=O)oc23)ccc1O	HCMV antiviral -92, MARV entry inh inconclusive, LASV entry inh inconclusive, FMDV antiviral inconclusive, Vaccinia Venus inconclusive
CC(/C=N/n1c(-c2cccnc2)n[nH]c1=S)=C\c1ccccc1	HCMV antiviral -77
COc1cccc(/C=N/NC(=O)c2ccoc2C)c1O	Vaccinia mCherry 4.5µM, HCMV antiviral -82, Vaccinia Venus inconclusive (no result: MARV entry inh, LASV entry inh)
COc1ccc(S(=O)CC(=O)Nc2ccc(Cl)cc2Cl)cc1 (centres undefined)	HCMV antiviral -66.5, MARV entry inh inconclusive
CC1C(=O)N(Cc2cccc(F)c2)c2ccccc2N1C(=O)c1ccccc1 (centres undefined)	HCMV antiviral inconclusive, MARV entry inh inconclusive, FMDV antiviral 18µM
COC(=O)c1cccc(C23CC4(C2)[C@H](CN(Cc2ccc(C(F)(F)F)cc2)[C@@H]4c2ccccc2)C3c2ccc(Cl)nc2)c1 (some centres undefined)	none (no result: MARV entry inh, LASV entry inh)
OCCNCc1ccc(OCc2ccc(Cl)cc2Cl)cc1	HCMV antiviral inconclusive, MARV entry inh inconclusive
C=C1NN(Cc2ccc(OC)cc2)C(=O)N1c1ccccc1	none (no result: HCMV antiviral, MARV entry inh, LASV entry inh, FMDV antiviral)
COc1cc(OC)c(OC)cc1/C=C/c1cc(C(=O)O)c2ccccc2n1	none (no result: Vaccinia mCherry, MARV entry inh, LASV entry inh, Vaccinia Venus)
Cc1cc(C)cc(NC(=O)Cn2c(=O)n(-c3ccc(C)c(C)c3)c(=O)c3oc4ccccc4c32)c1	none (no result: MARV entry inh)
COC(=O)CC=C1c2ccccc2[C@@H](NC(=O)OC)[C@@H]1C	none (no result: Vaccinia mCherry, HCMV antiviral, LASV entry inh, FMDV antiviral, Vaccinia Venus)
N#Cc1cc2c(nc1SCC(=O)N1CCOCC1)CCCCC2	HCMV antiviral -77, LASV entry inh inconclusive (no result: FMDV antiviral)
COC(=O)C1CCN(Cc2ccc3c(c2)CN(C(=O)C2Cc4ccccc4O2)CCO3)CC1 (centres undefined)	none (no result: HCMV antiviral, MARV entry inh, LASV entry inh)
CSc1ccc(/C=C(/Sc2nnc(-c3ccccc3)o2)C(=O)O)cc1	HCMV antiviral -69
C[C@@H](C(=O)NCc1ccc(S(C)(=O)=O)cc1)[C@H]1C[C@]1(C)[C@H](NC(=O)OCc1ccccc1)c1ccccc1	LASV entry inh inconclusive
COc1cccc(OC)c1C(=O)Nc1ccc2c(c1)N(C(C)=O)CCC2	none (no result: MARV entry inh)
COc1ccc(CCCc2nnc(SCC(=O)N/N=C\c3ccc(O)c(OC)c3)o2)cc1C	MARV entry inh inconclusive, LASV entry inh inconclusive, FMDV antiviral 22µM (no result: Vaccinia mCherry)
